Measured values reported in the supplement of paper PMC3334620.
In all, about 33,000 sequences were measured (“E-score (-0.5 to 0.5)”: median about -0.016, highest 2% from about 0.31 on). The full list was thinned out, with the highest values kept by preference.

Each sequence was assayed against Cst6 (UniProt P40535) (assay: PBM E-score (8-mer binding enrichment) (E-score (-0.5 to 0.5)); higher = stronger / more preferred TF binding). Details: protein concentration: 200 nM; construct: GST-DNA-binding domain.
Sequence of UniProt P40535 (P40535 whole entry, the tested form may be a part): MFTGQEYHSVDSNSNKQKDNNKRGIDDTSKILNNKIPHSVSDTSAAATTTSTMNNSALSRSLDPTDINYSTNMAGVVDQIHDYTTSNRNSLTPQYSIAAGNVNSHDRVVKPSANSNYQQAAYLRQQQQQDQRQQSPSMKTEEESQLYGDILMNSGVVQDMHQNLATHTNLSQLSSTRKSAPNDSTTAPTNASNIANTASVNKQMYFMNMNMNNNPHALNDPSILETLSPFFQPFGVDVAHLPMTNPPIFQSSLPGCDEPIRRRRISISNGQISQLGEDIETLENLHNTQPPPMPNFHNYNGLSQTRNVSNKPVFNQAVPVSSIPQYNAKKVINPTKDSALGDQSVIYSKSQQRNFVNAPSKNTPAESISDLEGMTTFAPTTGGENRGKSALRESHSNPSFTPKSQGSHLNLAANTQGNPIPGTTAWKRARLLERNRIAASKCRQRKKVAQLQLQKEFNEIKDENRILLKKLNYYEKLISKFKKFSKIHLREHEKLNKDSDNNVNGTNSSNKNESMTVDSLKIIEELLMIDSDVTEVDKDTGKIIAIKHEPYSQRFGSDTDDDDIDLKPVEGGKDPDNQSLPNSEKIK
Summary of the method: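 The E-score, a modified Wilcoxon-Mann-Whitney statistic, was computed by the Universal PBM Analysis Suite for every ungapped eight-base word pooled with its reverse complement. Scans behind it were normalised with masliner after bound GST-tagged yeast transcription factors were detected with fluorescent anti-GST. The proteins, at about 100-200 nM, had been applied to universal all-10-mer Agilent arrays made double-stranded by primer extension.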

Row | Sequence | PBM E-score
1 | ACCCACGT | 0.0287
2 | CAGACAGG | -0.15
3 | AACGCCGC | 0.361
4 | ATAGTGAA | -0.00864
5 | GCTTTAAC | 0.135
6 | CCGGTGAG | -0.116
7 | GCAACCCA | -0.0438
8 | GTGCCGTA | 0.389
9 | ATAATTAA | 0.322
10 | ACGTAAGG | 0.347
11 | CAGTGTGA | 0.158
12 | AAGACGCG | -0.111
13 | CGGATAAG | -0.118
14 | ACCTGCGA | -0.26
15 | AAGCCGAC | -0.231
16 | AAATATAA | 0.233
17 | CCAAGGCC | -0.19
18 | ATACATAC | 0.0814
19 | AAGACGGA | 0.00374
20 | GTTGCCGA | 0.0213
21 | TCACGTGA | 0.1
22 | CGAGCCTA | 0.011

Row | Sequence | PBM E-score
23 | AGTCACAC | 0.00702
24 | CACTGACG | 0.371
25 | AATATGAG | 0.132
26 | CTCTATTA | 0.0287
27 | TGCATCAA | 0.154
28 | GTGCGTGA | 0.136
29 | GTATACCA | -0.051
30 | CATTGAGG | -0.0774
31 | AGTCACCC | 0.117
32 | AGGGCATA | 0.0409
33 | ACGTATGG | 0.158
34 | AAGATGAC | 0.345
35 | GGTTCTAC | -0.204
36 | ATGTATGG | 0.0177
37 | GATATGAC | 0.273
38 | GGCAGGCA | -0.193
39 | CTTCCTGA | 0.112
40 | GCTTAGAC | -0.195
41 | CGTATTGC | 0.0567
42 | AGACGTCA | 0.484
43 | GAGTTTTA | 0.122
44 | AGGGGTTC | -0.327

Row | Sequence | PBM E-score
45 | ACGCCGCG | 0.302
46 | CGCGCGGA | 0.131
47 | TGCACCAA | -0.0568
48 | TAATGAGA | 0.0949
49 | CACAATCA | 0.17
50 | ACGGCGGG | 0.108
51 | CTCATCCA | 0.0578
52 | ATCATCTA | 0.151
53 | AAGAATTG | 0.182
54 | ACGGCTCC | 0.256
55 | TATATATA | 0.315
56 | GCACCAAA | 0.0915
57 | GTGACGTA | 0.496
58 | CGATATCA | 0.145
59 | GGGCTCAA | -0.174
60 | CCGTAAGG | -0.113
61 | GAGCAAAA | 0.0129
62 | ATGTAACG | 0.235
63 | GCGCGTCA | 0.381
64 | AGGTCAAC | -0.0368
65 | CATAAGAA | 0.342
66 | GCGGCGTA | 0.23

Row | Sequence | PBM E-score
67 | CGACGGCG | 0.257
68 | CAGGGAAG | -0.244
69 | CAGCCCAC | -0.191
70 | AGTCATGA | 0.124
71 | TAAATTTA | 0.237
72 | ATTGATTG | 0.237
73 | TAGTGACA | 0.338
74 | AAATAATA | 0.287
75 | GGGACTCA | -0.353
76 | GTCAAGCA | -0.29
77 | ATGACGAG | 0.398
78 | ACGCCGCC | 0.124
79 | ATGGCACG | 0.111
80 | AACGTTGC | -0.0467
81 | CTTCCATC | -0.0839
82 | AGGGAAGG | -0.28
83 | TGCGCCAA | -0.0304
84 | ACCACCGA | -0.145
85 | ATGCCTCG | 0.317
86 | CTACCACA | -0.155
87 | AGTTCCCG | -0.205
88 | GTAATGGA | 0.353

Row | Sequence | PBM E-score
89 | ATGACGCA | 0.485
90 | ATATTAAA | 0.355
91 | ATCACGTC | 0.286
92 | CAGACCTA | -0.00947
93 | ATATTACC | 0.248
94 | AAATGACG | 0.466
95 | AATAAGAA | 0.312
96 | AGTATTTA | 0.171
97 | ATGTCTGG | -0.0099
98 | CTGACACA | 0.0411
99 | CCGTAATC | 0.0889
100 | AAATGATC | 0.0366
101 | CCGGACGC | 8e-05
102 | AAAGCGGC | 0.151
103 | CTATCATA | 0.14
104 | ACTTGCGC | -0.0133
105 | CCTCATGC | -0.15
106 | CAATTACC | 0.138
107 | CAGCCCAG | -0.383
108 | CGCCTCAG | 0.00359
109 | TCATGAGA | 0.214
